Test results: PubChem BioAssay (NCI)
This is part of a sample that, as a whole, favours compounds with a hit. Of some 83,000 tested, about 20% had one in any assay.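 Interpretation: 100, growth as untreated; towards 0, rising growth inhibition; 0, no net growth; 0 to -100, cell death. Compounds scoring below 10 were considered active.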 A number with no mark means an inactive call. Active and inactive are the calls of the source.

Key:
Experiment in all cases: NCI-60 one-dose screen, 48 h (100 = growth as untreated, 0 = no growth, -100 = all killed)
Settings in all cases: 10 µM unless noted
HCT-15 colon = test system: HCT-15 colon
HT29 colon = test system: HT29 colon
SNB-75 CNS = test system: SNB-75 CNS
SNB-19 CNS = test system: SNB-19 CNS
U251 CNS = test system: U251 CNS
PC-3 prostate = test system: PC-3 prostate
SK-MEL-5 melanoma = test system: SK-MEL-5 melanoma
UACC-62 melanoma = test system: UACC-62 melanoma
LOX IMVI melanoma = test system: LOX IMVI melanoma
SK-MEL-28 melanoma = test system: SK-MEL-28 melanoma

Row | Compound | growth (HCT-15 colon) | growth (HT29 colon) | growth (SNB-75 CNS) | growth (SNB-19 CNS) | growth (U251 CNS) | growth (PC-3 prostate) | growth (SK-MEL-5 melanoma) | growth (UACC-62 melanoma) | growth (LOX IMVI melanoma) | growth (SK-MEL-28 melanoma)
1 | COc1ccc(Cc2cc(-c3ccccc3)nn(Cc3ccccc3)c2=O)cc1OC | 28.7% | 29.1% | 58.3% | 46.5% | 32.7% | 20.8% | -3.54% (active) | 30.6% | 48.4% | 59.3%
2 | O=C(c1ccc(Cl)cc1)N1CCN(c2ccnc3cc(Cl)ccc23)CC1 | 95.5% | 81.7% | 110% | 84.2% | 78.7% | 80% | 90.8% | 71.5% | 103% | 99.6%
3 | O=C(Nc1cccnc1Nc1ccc(F)cc1)c1cn(Cc2cccc(Oc3ccccc3)c2)nn1 | 43.4% | 53.1% | 65.6% | 67.8% | 51.4% | 61.6% | 39.3% | 44.8% | 48.5% | 68.7%
4 | O=C1/C(=C/c2ccc(Cl)cc2)COc2ccc(O)c(O)c21 | -1.01% (active) | 15.5% | 18.2% | 24.9% | -57% (active) | -6% (active) | 56% | 4.2% (active) | -84.8% (active) | 60.2%
5 | CCC(C)N(c1ccc(Cl)cc1)c1nc(-c2ccc(Br)cc2)cs1 (stereo not given) | 97.7% | 106% | 102% | 105% | 98% | 99.9% | 104% | 87.2% | 93.3% | 111%
6 | CN(C)CCNC(=O)c1cccc(-c2cnc3ccc(-c4ccc5c(c4)OCO5)nn23)c1 | 46% | 10.9% | 73.2% | 84.3% | 86.1% | 61.5% | 90.8% | 81.8% | 20.7% | 99.5%
7 | CN(C)CC(=O)Nc1ccc2ncnc(Nc3ccc(Oc4cccc(C(F)(F)F)c4)c(Cl)c3)c2c1 | 1.59% (active) | 2.56% (active) | 87.2% | 70.3% | 36.2% | 61.7% | 66.5% | 88.2% | -93% (active) | 78%
8 | Cn1c(=O)c2[nH]c(N/N=C/c3ccccc3Br)nc2n(C)c1=O | 100% | 106% | 97.6% | 109% | 111% | 98.4% | 103% | 96.6% | 104% | 107%
9 | CCOC(=O)C1=C(NC)OCC1=O | 111% | 99.6% | 99.1% | 109% | 96.5% | 85.7% | 93.4% | 103% | 101% | 110%
10 | Clc1ccc(CNc2c3ccccc3nc3ccccc23)cc1 | 23.3% | 15% | 68.4% | 43.1% | 46.2% | 38.7% | 61.2% | 70.7% | 23% | 80.3%
11 | NC(=O)c1c(NC(=O)c2ccccc2)sc2c1CCC(=O)C2 | 12.4% | 9.53% (active) | -3.05% (active) | 18.6% | 17.6% | 10.1% | -57.6% (active) | 10.7% | 17.6% | 34.9%
12 | COc1cc(-n2cc(-c3cc(O)c(C/C=C(\C)CCC=C(C)C)c(O)c3)nn2)cc2c1O[C@]1(C)CC[C@@H](O)C(C)(C)[C@H]1C2 | -12.2% (active) | -34.6% (active) | 7.34% (active) | 32.5% | 4.31% (active) | 16.2% | -61.4% (active) | -30.2% (active) | -79.9% (active) | 35.7%
13 | CCCCN[C@H]1CC[C@@]2(C)[C@@H](CC[C@@]3(C)[C@H]2[C@H](O)C[C@H]2/C(=C(\CCC=C(C)C)C(=O)OC)[C@@H](OC(C)=O)C[C@@]23C)[C@@H]1C | 98.8% | 95.7% | 82.9% | 104% | 98.2% | 95.2% | 93.7% | 95.5% | 97.9% | 93.4%
14 | COc1ccc(-c2csc(N(C(=O)N3CCN(c4cc5c(cc4F)c(=O)c(C(=O)O)cn5C4CC4)CC3)c3ccccc3)n2)cc1 | 9.72% (active) | 3.36% (active) | 22.5% | 20.8% | 19.1% | 9.97% (active) | -21.6% (active) | 13% | 2.06% (active) | 36.3%
15 | N#CC1=C(N)Oc2c(sc3c(Br)cccc23)C1c1ccc(F)cc1 (stereo not given) | 10.3% | 1.78% (active) | 34.3% | 47.8% | 21.4% | 23.6% | 23.6% | 26.4% | 27.4% | 57.6%
16 | COc1ccc(-c2nn(-c3ccccc3)cc2/C=C2/SC(=S)N(C)C2=O)cc1 | 74.2% | 64.6% | 33.3% | 60.7% | 8.95% (active) | 84.9% | 98.5% | 86% | 77.1% | 108%
17 | COc1ccc(-c2csc(NC(=O)CSc3nc(-c4ccccc4)cc(=O)[nH]3)n2)cc1 | 70.9% | 85.9% | 82.3% | 70.1% | 79.7% | 66.5% | -16.5% (active) | 58.7% | 66% | 90.6%
18 | CN(Cc1ccc(C(F)(F)F)cc1)CC(O)C(=O)Nc1ccc(Cl)cc1 (stereo not given) | -15.4% (active) | 1.26% (active) | 24.6% | 31.4% | -82.3% (active) | 22% | 8.39% (active) | 29.7% | -85.4% (active) | 85.8%
19 | COc1ccc(OC)c(-c2c(C#N)c(-c3cccs3)nc3c2c(-c2ccccc2)nn3-c2ccccc2)c1 | 104% | 97.4% | 89% | 96.6% | 100% | 93.5% | 102% | 90.2% | 104% | 107%
20 | CC1=NN(c2nc(SCC(=O)Nc3nc4ccc(C)cc4s3)nc(-c3ccccc3)c2C#N)C(=O)C1 | 105% | 104% | 75.4% | 97.3% | 102% | 97.1% | 100% | 94.3% | 101% | 105%
21 | COc1cc(CNC(=O)CCCC/C=C/C(C)C)ccc1OCc1nnc(Nc2ccc([N+](=O)[O-])cc2)o1 | 81.2% | 71.7% | 48.7% | 54% | 48.6% | 37.6% | 46.3% | 39.6% | 55.2% | 74.3%
22 | O=C(OCc1ccc2cccc(O)c2n1)N1CCN(C(=O)c2cc3cc(F)ccc3[nH]2)CC1 | -36.4% (active) | -70.4% (active) | -45.2% (active) | 47.1% | -87.2% (active) | -43.9% (active) | -79.6% (active) | -93.8% (active) | -91.8% (active) | -91.2% (active)
23 | COc1cc2oc(-c3cccc(NC(=O)c4cccc(Br)c4)c3)cc(=O)c2c(OC)c1OC | 31.3% | 34.7% | 62.6% | 75.2% | 53.9% | 34.6% | 48.6% | 57.1% | 39.6% | 71.1%
24 | O=C(Nc1cccc([N+](=O)[O-])c1)c1cc2ccccc2cc1O | 12.8% | 13.4% | 6.46% (active) | 25.8% | 6.12% (active) | 0.633% (active) | -53.6% (active) | 18.8% | 10% | 28.1%
25 | Fc1cc(F)cc(C(c2c[nH]c3ccccc23)c2c[nH]c3ccccc23)c1 | 79.5% | 99.1% | 106% | 104% | 101% | 67.1% | 88.2% | 84.9% | 83.5% | 101%
26 | CC(C)(C)n1cc(-c2ccnc(NCCNS(=O)(=O)c3cccc4ccccc34)c2)c(-c2cccc(F)c2)n1 | -37.2% (active) | -29.6% (active) | -17.6% (active) | 27.5% | -18.7% (active) | 4.9% (active) | -97.1% (active) | 8% (active) | -86.8% (active) | -2.58% (active)
